Results published in PubChem BioAssay (NCI).
This is part of a sample that, as a whole, favours compounds with a hit. Of some 83,000 tested, about 20% had one in any assay.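 Growth was measured after 48 h exposure to one concentration of compound in 96-well plates. Values under 10 count as active.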 Unmarked numbers belong to inactive results. Activity calls are given as the source filed them.

These compounds were tested on OVCAR-3 ovarian (assay: NCI-60 one-dose screen, 48 h (100 = growth as untreated, 0 = no growth, -100 = all killed)). Settings: 10 µM unless noted.
Description: Growth inhibition of the OVCAR-3 human tumor cell line is measured as a screen for anti-cancer activity. Cells are grown in 96 well plates and exposed to the test compound for 48 hours. Compounds are tested at a single concentration, which is 10^-5 M for most compounds. The reported endpoint is percent growth (GI% or GIPRCNT), where numbers from 0 - 100% represent growth inhibition, and numbers from -100% - 0 represent cell death. For example, a value of 40 represents 60% growth inhibition. A value of 0 means no net growth occurred over the course of the experiment. A value of -40 indicates 40% of cells at the beginning of the experiment died by the end of the experiment. A value of -100 means all cells are dead at the end of the experiment.
NCI-60 Human Tumor Cell Lines Screen was performed using the standard one-dose NCI protocol, which is described in more detail at https://dtp.cancer.gov/discovery_development/nci-60/default.htm.
Compounds with GIPRCNT values below 10 were considered active. Activity score was based on GIPRCNT using the following formula: […]
Score is 0 for GIPRCNT values of 100 or above, 50 for GIPRCNT values of 0, and 100 for GIPRCNT values of -100.
For COc1ccc2nc(-c3ccc(Cl)cc3)cc(-c3nnc(SCC(=O)Nc4ccc(C(C)=O)cc4)n3-c3ccccc3)c2c1, the growth was 96.8%. With COc1cnc2c(c1)C(=O)c1c-2n(CCCN2CCNCC2)c(=O)c2cc(F)ccc12 the growth was 2.67% (active). CCCCCCCCCCN1CCC(N2CCCCC2)CC1 showed a growth of 20.1%. Work on CC(NNC(=S)N1CCCCCC1)c1ccc2ccccc2n1 (stereo not given) yielded a growth of 47.4%. In the case of CCOC(=O)CCC(=O)O[C@H]1[C@H](O[C@@H]2[C@@H](C)[C@H](O[C@H]3C[C@@](C)(OC)[C@@H](O)[C@H](C)O3)[C@@H](C)C(=O)O[C@H](CC)[C@@](C)(O)[C@H](O)[C@@H](C)C(=O)[C@H](C)C[C@@]2(C)O)O[C@H](C)C[C@@H]1N(C)C, the growth is reported as 125%. Nc1nc(SCc2cccnc2)c2ncn(C3OC(CO)C(O)C3O)c2n1 (stereo not given) showed a growth of 99.9%. COc1cccc(-c2nc(-c3ccc(N)cc3)co2)c1 gave a growth of 82%. In the case of COc1cc(/C=C/c2cc(/C=C/c3ccc(O)c(OC)c3)n(C(=O)Cc3ccccc3)n2)ccc1O, the growth is reported as 1.55% (active). Work on CCOC(=O)C1=CCC(n2cc(C)c(=O)[nH]c2=O)O1 (stereo not given) yielded a growth of 108%. For COC(=O)[C@H](Cc1cn(C)cn1)NC(=O)[C@@H](NC(=O)Nc1cc(C(F)(F)F)cc(C(F)(F)F)c1)C(C)C, the growth was -97.3% [100 µM] (active). COc1cc(/C=C/C(=O)C(C(=O)/C=C/c2ccc(OC(=O)CCNc3nnc(C)s3)c(OC)c2)C(=O)CCNc2nnc(C)s2)ccc1OC(=O)CCNc1nnc(C)s1 was tested, and the growth was 2.15% (active). In the case of Cc1ccccc1NC(=O)NC(CC(N)=O)c1ccc2c(c1)nc(-c1cccc(Oc3ccc(C(C)(C)C)cc3)c1)n2CCCN1CCCCC1C (stereo not given), the growth is reported as 53.2%. O=c1oc2c(cc1-c1ccc([N+](=O)[O-])cc1)C(O)Oc1ccccc1-2 (stereo not given) gave a growth of 111%. O=C1/C(=C/c2ccc(F)cc2)Cc2ccccc21 gave a growth of 110%. For O=C(O)CNC(=O)C1(N2C(=O)c3ccccc3C2=O)CCCC1, the growth was 139%. O=C1c2cccc3c([N+](=O)[O-])ccc(c23)C(=O)N1CCCCl was tested, and the growth was -87.1% [100 µM] (active). Work on Oc1c(N=Nc2nn[nH]n2)ccc2ccccc12 yielded a growth of 71.6%. O=[N+]([O-])c1cc([N+](=O)[O-])c(N2CCCC2)cc1NN=C(c1ccc(O)cc1)c1ccc(O)cc1 gave a growth of 89.8%. For COc1ccc(/C=C2/SC(=Nc3c(C)nn(-c4ccccc4)c3N)NC2=O)cc1, the growth was -28.9% (active). With COc1ccc(N2CCN(CC(=O)N3CCN(c4nnc(-c5ccc(Cl)cc5)c(-c5ccc(Cl)cc5)n4)CC3)CC2)cc1 the growth was 52%. In the case of COc1ccc2c(c1)c(CC(=O)[Se]C)c(C)n2C(=O)c1ccc(Cl)cc1, the growth is reported as -12.4% (active). For COc1cc(C2=NN(C=O)C(c3cccc(Nc4ccnc5cc(Cl)ccc45)c3)C2)cc(OC)c1OC (stereo not given), the growth was 85.2%. Compound COc1cccc(CCN2C(=O)CCC3=C2CCC3=O)c1 has a growth of 114%. In the case of COc1ccc([N+](=O)[O-])c(S(=O)(=O)c2ccc(Cl)cc2)n1, the growth is reported as 36.6%. Compound COc1cc(/C=C\C(C)=N\Nc2ccccc2)ccc1O has a growth of 89.2%. Work on O=C(C(=O)N1CCOCC1)c1cn(CCCn2cc(C(=O)C(=O)N3CCOCC3)c3ccccc32)c2ccccc12 yielded a growth of 119%. CCCCN=C(N)c1ccc(OCCSCCOc2ccc(C(N)=NCCCC)cc2)cc1 was tested, and the growth was 39.6%. With C=CCNC(=O)/C(=C/c1cccc([N+](=O)[O-])c1)NC(=O)c1ccccc1 the growth was 108%. COc1ccc(-c2ccc(O)c(C(=O)/C=C/c3cc(OC)c(OC)c(OC)c3)c2)cc1 showed a growth of 93.7%. For CC(C)=CCNc1ncnc2c1ncn2C1OC(COP(=O)(O)O)C(O)C1O (stereo not given), the growth was 0.0655% (active). Compound Cc1sc2nc(NCc3ccccc3)[nH]c(=O)c2c1C has a growth of 40.7%. COc1cc2c(cc1OC)C(=O)/C(=C/c1cccc(OCC(=O)c3ccccc3)c1)C2 gave a growth of 118%. In the case of Nc1nc(NC2CC2)c2ncn(C3C=CC(CO)C3)c2n1 (stereo not given), the growth is reported as 110%. Compound CCSc1nc(-c2cccs2)n2nc(-c3ccco3)cc2n1 has a growth of 112%. With O=C(N/N=C/c1cccc(O)c1O)c1ccccc1 the growth was 16.2%. Compound O=C1/C(=C\c2coc3ccccc3c2=O)c2ccccc2N1c1c(Cl)cccc1Cl has a growth of 16.8%. With COC(=O)[C@H]1[C@H]2C[C@@H]3c4[nH]c5cc(OC)ccc5c4CCN3C[C@H]2C[C@@H](OC(=O)/C=C/c2cc(OC)c(OC)c(OC)c2)[C@@H]1OC the growth was -42.8% (active). With CCCCCN1C(=O)CCC1=O the growth was 103%. Compound Cc1ccc(S(=O)(=O)N2CCN(C(=O)CSc3nc4ccc(C)cc4[nH]3)CC2)cc1 has a growth of 111%. In the case of CC[C@@H](C)/C=C(C)/C=C/C(O)=C1\C(=O)N[C@@H](Cc2ccc(OC(=O)[C@@](OC)(c3ccccc3)C(F)(F)F)cc2)C1=O, the growth is reported as 67.8%.
